# Measurements from PubChem BioAssay (NCI).
# The panel holds about 83,000 compounds, 20% with a hit somewhere; the sample as a whole holds those more often.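 The endpoint reported here, percent growth, reads 100 for growth as untreated, 0 for no net growth and -100 for all cells dead.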 The source made the active and inactive calls. How the source made its calls: active means growth percent below 10; inactive means the rest.
# Test system: HT29 colon
# Assay: NCI-60 one-dose screen, 48 h (100 = growth as untreated, 0 = no growth, -100 = all killed)
# Details: 10 µM unless noted
row,SMILES,growth
1,CCN(CCCOc1ccc2c(Nc3cc(CC(=O)Nc4cccc(F)c4)[nH]n3)ncnc2c1)CCOP(=O)(O)O,30.5% (inactive)
2,CC/C=C\C[C@H]1C/C=C2/C(=O)C=C[C@@H]2C/C=C\CCCC(=O)O1,-29.2% (active)
3,Cc1cn(-c2cc(NC(=O)c3ccc(C)c(Nc4nccc(-c5cnccn5)n4)c3)cc(C(F)(F)F)c2)cn1,19.7% (inactive)
4,COc1cc2ncnc3c2cc1OCCCCCN(C)Cc1ccc(Br)cc1N3,28.9% (inactive)
5,C[C@@]1(C(=O)Nc2ccc(F)nc2)CCCN1c1nc(Nc2cc(C3CC3)[nH]n2)c2cccn2n1,-31.8% (active)
6,C[C@]12O[C@H](C[C@]1(O)CO)n1c3ccccc3c3c4c(c5c6ccccc6n2c5c31)CNC4=O,-22.5% (active)
7,CCN1CCN(CCCN(C[C@H]2Cc3ccccc3CN2)[C@H]2CCCc3cccnc32)CC1,75.2% (inactive)
8,COCc1c(-c2ccc(NC(=O)Nc3cc(C(F)(F)F)ccc3F)c(F)c2)c2c(N)ncnn2c1CN1CCOCC1,-26.8% (active)
9,COc1cc2cc(NCc3ccc(F)cc3)nc(C)c2cc1OC,11.9% (inactive)
10,CC(=O)C1=C(C)NC(SCc2nnc(-c3ccc(C)cc3)o2)=NC1c1ccc(F)cc1 (stereo not given),110% (inactive)
11,N#CC[C@H](C1CCCC1)n1cc(-c2ncnc3[nH]ccc23)cn1,62.9% (inactive)
12,Cc1ccc(-[n+]2c3cc(N)c(C)cc3nc3cc(C)c(Nc4ccccc4)cc32)cc1,-73.9% (active)
13,COc1cc2cc(NCc3ccc(Cl)cc3)nc(C)c2cc1OC,10% (inactive)
14,CC(=O)c1cnc2ccc(-c3cc(Cl)c(O)c(Cl)c3)nc2c1NC1CCC(CN(C)C)CC1 (stereo not given),0.58% [2.5 µM] (active)
15,CCN(CC)c1cc2oc3cc(N)cc(=N)c-3nc2cc1C,86.7% (inactive)
16,CO[C@H]1C[C@@H]2CC[C@@H](C)[C@@](O)(O2)C(=O)C(=O)N2CCCC[C@H]2C(=O)O[C@H]([C@H](C)C[C@@H]2CC[C@@H](O)[C@H](OC)C2)CC(=O)[C@H](C)/C=C(\C)[C@@H](O)[C@@H](OC)C(=O)[C@H](C)C[C@H](C)\C=C/C=C/C=C/1C,18.7% (inactive)
17,COc1cccc(NC(=O)Nc2ccc(Nc3ncnc4sc5c(c34)CCN(C(=O)CCl)C5)cc2)c1,90.2% (inactive)
18,CCN(CC)CCNC(=O)c1c(C)[nH]c(/C=C2\C(=O)Nc3ccc(F)cc32)c1C,-53.9% (active)
19,CO[C@@H](C)Cn1c(=O)n(C)c2cnc3ccc(-c4cncc(C(C)(C)O)c4)cc3c21,2.26% (active)
20,Cc1c(N)ccc(-c2ccc(N)c(C)c2S(=O)(=O)O)c1S(=O)(=O)O,111% (inactive)
21,CNC(=O)c1cc(Oc2ccc(NC(=O)Nc3ccc(Cl)c(C(F)(F)F)c3)c(F)c2)ccn1,-35.2% (active)
22,COCCOc1cnc2ccn([C@H](C)c3nnc4c(F)cc(-c5cnn(C)c5)cn34)c(=O)c2c1,104% (inactive)
23,N#Cc1c(-c2ccc(Cl)cc2)csc1NC(=O)Nc1cccc(C(F)(F)F)c1,13% (inactive)
24,CC(=O)C1CC(C)CCC1C(C)C (stereo not given),101% (inactive)
25,O=C(COc1cccc(/C=C2\Cc3ccc(Cl)cc3C2=O)c1)Nc1nccs1,102% (inactive)
26,O=C(Cn1ccnc1)Nc1ccc(-c2nc3ccccc3s2)cc1,93.3% (inactive)
27,CN1CCC(CNc2ccc3ncc(-c4cccc(OC(F)(F)F)c4)n3n2)CC1,-46.1% (active)

# Test system: SNB-75 CNS
# Assay: as above
# Details: 10 µM unless noted
row,SMILES,growth
1,C=CC(=O)N1CCC(Oc2cc3c(Nc4ccc(Cl)c(Cl)c4F)ncnc3cc2OC)CC1,-18.4% (active)
2,FC(F)(F)c1ccc(CNc2ccc(Cc3c[nH]c4ncc(Cl)cc34)cn2)cn1,9.21% (active)
3,O=S1(=O)OC(c2cc(Cl)c(O)c(Br)c2)(c2cc(Cl)c(O)c(Br)c2)c2ccccc21,83.4% (inactive)
4,CC(C)(C)OC(=O)N1CCC(O)[C@@H](O[Si](c2ccccc2)(c2ccccc2)C(C)(C)C)[C@H]1/C=C/c1ccccc1 (stereo not given in full),46.8% (inactive)
5,Cc1cn(-c2cc(NC(=O)c3ccc(C)c(Nc4nccc(-c5cccnc5)n4)c3)cc(C(F)(F)F)c2)cn1,55.7% (inactive)
6,Cc1cnc(Nc2ccc(OCCN3CCCC3)cc2)nc1Nc1cccc(S(=O)(=O)NC(C)(C)C)c1,-97.9% (active)
7,Cc1cccc(C)c1N1C(c2ccccc2)=NNC12C=CC(=O)c1c(O)cccc12 (stereo not given),96.7% (inactive)
8,C=CC(=O)Nc1cccc(Nc2nc(Nc3ccc(N4CCN(C(C)=O)CC4)cc3OC)ncc2C(F)(F)F)c1,16.1% (inactive)
9,COc1ccc(/C(C)=C(\c2ccc(Cl)cc2)c2ccc(OCCN3CCCCCC3)cc2)cc1,74.4% (inactive)
10,Cc1cc(C(=O)Nc2cc(Oc3ccc4nc(NC(=O)C5CC5)cn4n3)ccc2C)n(C)n1,7.99% (active)
11,CO[C@H](C(=O)N[C@@H](CCCCNC(=O)OCc1ccccc1)C(=O)OC(C)(C)C)[C@@H]1Cc2cc3cc(OC4CC(OC5CC(O)C(O)C(C)O5)C(O)C(C)O4)c(C)c(O)c3c(O)c2C(=O)[C@H]1OC1CC(OC2CC(OC3CC(C)(O)C(O)C(C)O3)C(O)C(C)O2)C(O)C(C)O1 (stereo not given in full),-94.3% (active)
12,CCN(CCCOc1ccc2c(Nc3cc(CC(=O)Nc4cccc(F)c4)[nH]n3)ncnc2c1)CCOP(=O)(O)O,80.5% (inactive)
13,CC/C=C\C[C@H]1C/C=C2/C(=O)C=C[C@@H]2C/C=C\CCCC(=O)O1,47% (inactive)
14,Cc1cn(-c2cc(NC(=O)c3ccc(C)c(Nc4nccc(-c5cnccn5)n4)c3)cc(C(F)(F)F)c2)cn1,88.2% (inactive)
15,COc1cc2ncnc3c2cc1OCCCCCN(C)Cc1ccc(Br)cc1N3,74.5% (inactive)
16,C[C@@]1(C(=O)Nc2ccc(F)nc2)CCCN1c1nc(Nc2cc(C3CC3)[nH]n2)c2cccn2n1,-53.2% (active)
17,C[C@]12O[C@H](C[C@]1(O)CO)n1c3ccccc3c3c4c(c5c6ccccc6n2c5c31)CNC4=O,-99.4% (active)
18,CCN1CCN(CCCN(C[C@H]2Cc3ccccc3CN2)[C@H]2CCCc3cccnc32)CC1,84.8% (inactive)
19,COCc1c(-c2ccc(NC(=O)Nc3cc(C(F)(F)F)ccc3F)c(F)c2)c2c(N)ncnn2c1CN1CCOCC1,-95.8% (active)

row,SMILES,growth
1,COc1cc2cc(NCc3ccc(F)cc3)nc(C)c2cc1OC,101% (inactive)
2,CC(=O)C1=C(C)NC(SCc2nnc(-c3ccc(C)cc3)o2)=NC1c1ccc(F)cc1 (stereo not given),98.5% (inactive)
3,N#CC[C@H](C1CCCC1)n1cc(-c2ncnc3[nH]ccc23)cn1,33.8% (inactive)
4,Cc1ccc(-[n+]2c3cc(N)c(C)cc3nc3cc(C)c(Nc4ccccc4)cc32)cc1,-68.5% (active)
5,COc1cc2cc(NCc3ccc(Cl)cc3)nc(C)c2cc1OC,96.3% (inactive)
6,CC(=O)c1cnc2ccc(-c3cc(Cl)c(O)c(Cl)c3)nc2c1NC1CCC(CN(C)C)CC1 (stereo not given),-96.9% [2.5 µM] (active)
7,CCN(CC)c1cc2oc3cc(N)cc(=N)c-3nc2cc1C,11.6% (inactive)
8,CO[C@H]1C[C@@H]2CC[C@@H](C)[C@@](O)(O2)C(=O)C(=O)N2CCCC[C@H]2C(=O)O[C@H]([C@H](C)C[C@@H]2CC[C@@H](O)[C@H](OC)C2)CC(=O)[C@H](C)/C=C(\C)[C@@H](O)[C@@H](OC)C(=O)[C@H](C)C[C@H](C)\C=C/C=C/C=C/1C,11% (inactive)
9,COc1cccc(NC(=O)Nc2ccc(Nc3ncnc4sc5c(c34)CCN(C(=O)CCl)C5)cc2)c1,86.4% (inactive)
10,CCN(CC)CCNC(=O)c1c(C)[nH]c(/C=C2\C(=O)Nc3ccc(F)cc32)c1C,18.2% (inactive)
11,CO[C@@H](C)Cn1c(=O)n(C)c2cnc3ccc(-c4cncc(C(C)(C)O)c4)cc3c21,-41.8% (active)
12,Cc1c(N)ccc(-c2ccc(N)c(C)c2S(=O)(=O)O)c1S(=O)(=O)O,101% (inactive)
13,CNC(=O)c1cc(Oc2ccc(NC(=O)Nc3ccc(Cl)c(C(F)(F)F)c3)c(F)c2)ccn1,-68.8% (active)
14,COCCOc1cnc2ccn([C@H](C)c3nnc4c(F)cc(-c5cnn(C)c5)cn34)c(=O)c2c1,93.2% (inactive)
15,N#Cc1c(-c2ccc(Cl)cc2)csc1NC(=O)Nc1cccc(C(F)(F)F)c1,29.3% (inactive)
16,CC(=O)C1CC(C)CCC1C(C)C (stereo not given),81.1% (inactive)
17,O=C(COc1cccc(/C=C2\Cc3ccc(Cl)cc3C2=O)c1)Nc1nccs1,76.6% (inactive)
18,O=C(Cn1ccnc1)Nc1ccc(-c2nc3ccccc3s2)cc1,88.8% (inactive)
19,CN1CCC(CNc2ccc3ncc(-c4cccc(OC(F)(F)F)c4)n3n2)CC1,-75.1% (active)
